Common to all, as to test: NCI-60 one-dose screen, 48 h (100 = growth as untreated, 0 = no growth, -100 = all killed)
What all share (settings): 10 µM unless noted

Assay [1] has as its system NCI-H23 lung.
Assay [2] has as its system NCI-H226 lung.
For assay [3], the system named is NCI-H322M lung.
In assay [4] the test system is HOP-62 NSCLC.
Assay [5] concerns NCI-H460 lung.
The test system of assay [6] is HOP-92 NSCLC.
Assay [7] concerns NCI-H522 lung.
The subject of assay [8] is A549/ATCC NSCLC.
Assay [9] has as its system 786-0 renal.
Assay [10] concerns COLO 205 colon.
The test system of assay [11] is DU-145 prostate.
Assay [12] relates to K-562 leukemia.
Assay [13] deals with MALME-3M melanoma.
For assay [14], the system named is MDA-MB-231 breast.
The test system of assay [15] is RXF 393 renal.
The subject of assay [16] is SF-268 CNS.
Assay [17] concerns SF-295 CNS.
In assay [18] the test system is SF-539 CNS.
The test system of assay [19] is UACC-257 melanoma.
Assay [20] relates to M14 melanoma.

About 83,000 compounds went through this panel and 20% of them were active in at least one assay; those are over-represented in the sample as a whole.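 In brief: 96-well plates, 48 h treatment, single concentration, percent growth endpoint.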 Unmarked numbers belong to inactive results. Activity calls are given as the source filed them. How the source made its calls: active means growth percent below 10; inactive means the rest.

For the compound `C(=N\Nc1ccccn1)/c1ccccn1`, the growth in assay [1] is 12.1%; in [2] it was 16%; in [3], 15.7%; in [4], 19.2%; in assay [5] it was 7.9% (active); in assay [6], 79.1%. The growth is -9.71% (active) in assay [7]; 12.2% in assay [8]; -41.9% (active) in assay [9]; 34.6% in assay [10]; 9.51% (active) in [11]; 19.3% in assay [12]. Also, the growth is -2.58% (active) in [13]; 47.6% in [14]; 17% in [15]; -0.109% (active) in [16]; 21.7% in [17]; 7.48% (active) in [18]. Further, the growth in assay [19] is -18.9% (active); in assay [20] it was -35.8% (active).

For the compound `CN1CCN(Cc2ccc(NC(=O)c3cncc(C#Cc4cncc5nccnc45)c3)cc2C(F)(F)F)CC1`, the growth in assay [1] was 33.8%; in assay [2] it was 5.97% (active); in assay [3], 43.6%; in assay [4], 53.5%; in assay [5], 34.5%; in assay [6], -11.9% (active). In addition, the growth in [7] is 43.8%; in assay [8], 70.8%; in assay [9], 73.1%; in assay [10], 2.52% (active); in assay [11], 47.7%; in [12] it was 10.4%. Further, the growth in assay [13] is -17.7% (active); in assay [14], 26.9%; in [15], 28.1%; in [16], 58.9%; in assay [17] it was 70.7%; in assay [18], 26.9%. In addition, the growth in assay [19] was 35.5%; in [20], 9.82% (active).

Consider `CCN(CC)CCCC(C)NCCCNc1cccc2cccnc12` (stereo not given), for which the growth in [1] was 92.8%; in [2], 93.5%; in assay [3], 79.1%; in assay [4], 82.6%; in assay [5] it was 101%; in [6], 92.5%. The growth was 103% in assay [7]; 106% in [8]; 109% in assay [9]; 91.7% in assay [10]; 106% in assay [11]; 97.5% in assay [12]. Also, the growth in [13] is 88.1%; in [14], 81.4%; in assay [15], 104%; in [16] it was 86.6%; in assay [17] it was 98%; in assay [18] it was 100%. The growth in [19] and in assay [20] was 104% in each case.

Turning to `O=[N+]([O-])c1cccc(-c2nc3sccn3c2-c2ccnc(NCCCNS(=O)(=O)c3ccc(F)cc3)n2)c1`, the growth is -7.3% (active) in assay [1]; -3.92% (active) in assay [2]; 26.8% in assay [3]; 12.5% in assay [4]; 10.5% in assay [5]; 46.2% in assay [6]. For the same compound, the growth was 0.116% (active) in [7]; 9.67% (active) in assay [8]; 44.2% in [9]; 4.52% (active) in [10]; 10.6% in assay [11]; 7.51% (active) in assay [12]. Also, the growth was -9.59% (active) in [13]; 44.9% in [14]; 53.4% in [15]; 9.32% (active) in assay [16]; 5.57% (active) in assay [17]; 26.5% in assay [18]. Further, the growth in assay [19] is 0.0199% (active); in [20], 0.021% (active).

Regarding `COC1=CC(=O)C(OC)=C(OC)C1=O`, the growth is 90.5% in [1]; 86.7% in [2]; 94.2% in assay [3]; 92.6% in assay [4]; 96.6% in assay [5]; 109% in [6]. In addition, the growth in assay [7] is 100%; in assay [8], 114%; in assay [9], 93.4%; in [10] it was 114%; in assay [11] it was 106%; in [12], 63.9%. In addition, the growth in assay [13] is 92.1%; in assay [14], 86%; in [15], 111%; in assay [16] it was 94.3%; in [17] it was 99.3%; in [18], 90.7%. Moreover, the growth in [19] is 107%; in assay [20], 93.2%.

On to `COc1nc2c(cc1S(=O)(=O)c1ccccc1)CCc1c-2cnn1Cc1ccccc1`, for which the growth in [1] was 54.1%; in [2] it was 65.9%; in assay [3] it was 60.1%; in assay [4], 56.2%; in assay [5], 54%; in [6] it was 3.62% (active). The growth in assay [7] was 43.2%; in [8], 57.9%; in assay [9], 52.3%; in assay [10], 60.9%; in assay [11], 83.5%; in assay [12], 38%. Also, the growth in assay [13] was 91.3%; in assay [14], 59.1%; in [15], 38.8%; in assay [16], 82.2%; in assay [17], 42%; in assay [18], 73.7%. The growth in [19] was 48.3%; in assay [20] it was 75.9%.

Turning to `COc1cccc(-c2cn3c(ccc4ccccc43)n2)c1`, the growth is 49.8% in [1]; 43.9% in assay [2]; 56.4% in assay [3]; 25.8% in assay [4]; 17.8% in [5]; 64.2% in assay [6]. Further, the growth was 15.9% in assay [7]; 55% in [8]; 44.4% in assay [9]; 11.4% in [10]; 39% in assay [11]; 13.2% in assay [12]. The growth is 36.9% in assay [13]; 44.9% in assay [14]; -5.05% (active) in [15]; 56% in assay [16]; 10.6% in assay [17]; 12.5% in assay [18]. The growth in [19] was 58.7%; in [20], 30.2%.

As for `CC[C@H](CO)Nc1nc(NCc2ccccc2)n2ncc(C(C)C)c2n1`, the growth was 13.3% in assay [1]; 10.3% in [2]; 14.8% in assay [3]; 3.3% (active) in assay [4]; 5.04% (active) in assay [5]; -8.83% (active) in assay [6]. Moreover, the growth in assay [7] was 1.9% (active); in [8] it was 19.7%; in assay [9] it was -2.74% (active); in [10], -27% (active); in [11] it was 7.53% (active); in assay [12] it was 2.92% (active). Moreover, the growth in assay [13] was -17% (active); in assay [14] it was 8.97% (active); in assay [15], -13.9% (active); in assay [16] it was 5.86% (active); in assay [17] it was 0.519% (active); in assay [18], -46% (active). Further, the growth was 24.2% in assay [19] and 8.94% (active) in [20].

These data come from PubChem BioAssay (NCI).
